Screening results deposited in PubChem by several laboratories.
STAT3 inh: IL-6 driven STAT3 reporter inhibitors, primary screen, U3A cells, luciferase, luminescence, MLSCN library | IL-6 STAT3-luciferase reporter; host cell line lacks STAT1 | inhibition, % at 5.5 µM | 0.89% of 190,000 active | AID 862, 2007;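 active means inhibition above the mean inhibition across all screened compounds plus 3 SD, cut at about 44% in these data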;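 further: 0% = DMSO only wells and 100% = 100 µM nifuroxazide control wells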
PPC-1+TRAIL kill: compounds killing PPC-1 cancer cells with TRAIL present, primary screen, TRAIL potentiator project, ATPLite luminescence, uHTS | PPC-1 cells + TRAIL, ATPLite viability luminescence | cell killing (% activity), % at 4 µM or 5 µM | 0.41% of 220,000 active | AID 1443, 2008;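 active means cell killing above 50% in the first pass at 4 µM, then a duplicate retest at 5 µM averaging 50% or more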;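 further: plate controls were cells with TRAIL plus DMSO for no effect and medium-only wells lacking cells for full effect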
TRAIL sens C8: viability loss with TRAIL in NB7+C8 cells, primary screen, TRAIL sensitizer project, cell-based, ATPlite luminescence | inhibition (viability loss, TRAIL sensitization), % at 10 µM | 1% of 360,000 active;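 active means compounds causing at least 50% loss of cell viability in the single-dose screen, relative to plate controls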
HSF1 inh: HSF1 inhibitors in luciferase reporter cells, primary screen, cell-based, NIH3T3, luminescence. 0.77% of 300,000 active. activity change, negative = inhibition, % at 7.5 µM (by protocol). AID 2098, 2009. NIH3T3-HGL HSE-luciferase, MG132-induced, luminescence 8 h; stronger effect = lower value;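 active means more than half of replicate wells show activity change below -50%, luminescence cut by over half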;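 further: luciferase reports HSF-1 transcriptional activity via heat shock element; 0% = median of DMSO wells and -100% = zero luminescence signal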
STAT1 blocker: STAT1 signaling inhibitors, primary screen, cell-based, HTS, luciferase reporter. 0.35% of 200,000 active. inhibition, % at 5.5 µM. NIH 3T3 STAT1-luciferase reporter, IFN-gamma, luminescence;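 active means inhibition above a set limit, the mean inhibition across all tested compounds plus 3 SD, cut at about 34% in these data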;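 further: 0% = IFN-gamma with DMSO and 100% = IFN-gamma with 300 µM nifuroxazide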
HSP90 refold inh: HSP90 inhibitors, primary screen, cell lysate, luminescence. AID 1789, 2009. Rabbit reticulocyte lysate, luciferase refolding luminescence, 3 h. inhibition, % at 5.6 µM. 0.91% of 290,000 active. Heat shock protein HSP 90 (rabbit reticulocyte lysate; luciferase refolding);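 active means inhibition above the screen-wide mean plus 3 SD, computed separately per campaign, cut at about 16% in these data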;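 further: 0% = DMSO wells and 100% = 60 µM geldanamycin wells; inhibitors lower the luminescence because luciferase stays unfolded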
PPC-1 tox: cytotoxicity in PPC-1 cells, confirmation, cytotoxicity control for TRAIL apoptosis potentiator project, cell-based, ATP content luminescence; 50% of 1,200 active; PPC-1 viability, ATPlite luminescence, overnight; cytotoxicity, % at 5 µM; shares compounds with PPC-1+TRAIL kill;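 active means reconfirmed compounds whose average cytotoxicity reaches 50% or more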;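 further: 0% = DMSO-treated cells and 100% = wells holding medium but no cells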
An asterisk follows results filed as active; . = no result shown. A selection: hits, their analogues and other compounds. The true share with any hit is near 2.4%.

SMILES	STAT3 inh	PPC-1+TRAIL kill	TRAIL sens C8	HSF1 inh	STAT1 blocker	HSP90 refold inh	PPC-1 tox
COc1ccc(C(=O)NC(=O)Nc2cc(C)ccn2)cc1	97*	87*	84*	-28	39*	22*	87*
CC(c1ccccc1)N1CC(C(=O)N2CCN(Cc3ccc(C#N)cc3)CC2)CC1=O (stereo not given)	.	.	3	.	.	.	.
CCC1CCc2c(sc(NC(=O)CSc3nc(-c4ccco4)cc(C(F)(F)F)n3)c2C#N)C1 (stereo not given)	-1	1	-1	10	3	3	6
CCOc1ccc(S(=O)(=O)Nc2cc(SCC(=O)O)c(O)c3ccccc23)cc1	.	.	35	3	.	4	.
CCCNC(=O)c1cc(C2CCCCN2C(=O)c2ccc(OC)cc2)on1 (stereo not given)	.	.	-9	.	.	.	.
Cc1ccc2nc(-c3ccc(NC(=O)COC(=O)c4cncc(Br)c4)cc3)sc2c1	8	50*	70*	-23	-48	0	49
O=C(NCCc1ccccc1)C1Cc2c(-c3ccc4c(c3)OCO4)ccnc2O1 (stereo not given)	.	.	1	.	.	.	.
Nn1cnnc1SCC(=O)Nc1ccc(C2CCCCC2)cc1	-1	27	0	-3	-19	0	.
Cc1nc(-c2coc3cc(OCC(=O)O)ccc3c2=O)cs1	38	45	50*	-15	23	8	46
CCN1CCN(c2ccc(NC(=O)c3ccc([N+](=O)[O-])o3)cc2Cl)CC1	9	44	44	-43	-56	8	.
c1ccc(CCNc2ccnc3cc4ccccc4cc23)cc1	28	27	33	11	6	0	20
N#Cc1c(SCC(=O)N2CCCCC2)nsc1SCC(=O)N1CCCCC1	1	3	6	0	7	1	18
CCOC(=O)C1=C(C)N(CCCC(=O)O)C(=O)NC1c1ccc(C(F)(F)F)cc1 (stereo not given)	.	.	.	-7	.	.	.
COc1cccc(C(NC(C)=O)c2nc(-c3ccc(F)cc3OC)cs2)c1 (stereo not given)	.	.	-23	.	.	.	.
O=C(O)c1ccc(N/N=C/c2cc3cc4c(cc3nc2Cl)OCCO4)cc1	.	88*	93*	0	.	12	91*
c1ccc(-c2ccc(-c3nc(-c4ccccn4)no3)cc2)cc1	109*	90*	90*	-88*	92*	78*	90*
CCOC(=O)C1=C(C)NC(C)=C(C(=O)OCC)C1c1sccc1C	7	7	-9	3	-4	-3	.
Fc1ccc(F)c(C2=NNC(=Nc3ccccc3F)SC2)c1	-14	30	15	31	-48	4	.
CC(c1ccco1)N(C(=O)COc1ccc(Cl)cc1Cl)c1ccccn1 (stereo not given)	23	14	57*	-48	-24	42*	4
Cc1cccc(C)c1OCC(=O)NNC(=O)Nc1ccc(Cl)cc1	5	5	3	3	-4	-2	.
COCCNc1nc(Nc2ccc(C#N)cc2)c2sccc2n1	.	.	13	.	.	.	.
C[C@H](CO)N1C[C@H](C)[C@H](CN(C)Cc2cncnc2)Oc2cc(Br)ccc2S1(=O)=O	.	.	4	.	.	.	.
Cc1sc(N)nc1-c1ccc2c(c1)OCCO2	.	.	-1	-4	.	1	.
CCn1c2ccccc2c2cc(NC(=O)N3CCOCC3)ccc21	-10	10	-14	17	-28	0	4
CCN1C(=O)CC(Sc2ccccc2N)C1=O (stereo not given)	-2	12	2	5	7	0	8
SMILES	STAT3 inh	PPC-1+TRAIL kill	TRAIL sens C8	HSF1 inh	STAT1 blocker	HSP90 refold inh	PPC-1 tox
COc1ccc(N2CCC(CNC(=O)Nc3cccc(OC)c3)C2)cc1 (stereo not given)	8	15	-8	4	2	1	.
NC(=O)c1ccccc1N/C=C/C(=O)c1ccc(F)cc1	39	63*	71*	19	-59	0	58*
Oc1ccccc1-c1nc2cnccn2c1Nc1ccc2c(c1)OCCO2	-2	4	-19	7	9	4	-1
COc1ccc2c(C)nc(Nc3nc(-c4ccccc4)cc(=O)[nH]3)nc2c1	.	42	41	65	.	2	44
Cc1cc(C(=O)Cn2nc(C(=O)O)c3ccccc3c2=O)c(C)n1CCc1ccc(F)cc1	.	-19	19	-6	.	4	.
O=C(N/N=C/c1cccc([N+](=O)[O-])c1)c1ccc2c(c1)OCCO2	21	68*	68*	5	-17	4	68*
Cc1ccc(C(=O)Nc2cc(C)c(OCC(=O)N3CCOCC3)c(C)c2)cc1	12	79*	83*	0	2	8	79*
CC(=O)Nc1ccc(C2C(=O)c3ccccc3C2=O)cc1	.	53*	62*	0	.	-1	54*
C=CCN(CC=C)S(=O)(=O)c1ccc(NC(=O)COc2ccccc2OC)cc1	1	8	-9	.	2	-1	2
COc1cccc(N=c2oc3ccc(OC)cc3cc2-c2nc3ccccc3[nH]2)c1	-56	9	63*	28	-38	-1	26
CC(=O)NNC(=O)CN1C(=O)/C(=C/c2ccccc2)SC1=S	.	26	2	-2	.	6	.
CCOc1cccc(C(=O)Nc2ccccc2OC(F)F)c1	21	9	10	6	-9	-1	13
CCNC(=O)C1(C)CCN1CCC(=O)c1ccc(Br)cc1 (stereo not given)	.	.	-8	.	.	.	.
COCc1nnc(NC(=O)c2sc3ccccc3c2Cl)s1	9	24	26	11	-1	1	27
CC(=O)Nc1nc(COc2ccccc2)cs1	-5	-2	-2	11	-24	-2	9
O=C(O)CC1=C(O)C(=O)N(c2ccccc2)C1c1ccccc1 (stereo not given)	-6	-28	1	-5	-6	2	-6
COc1ccc(/C=N/NS(=O)(=O)c2ccccc2)cc1OC(=O)c1ccc(C)cc1	9	0	-11	-2	-5	0	.
CC(C)(C)C(c1nc2ccccc2[nH]1)n1c(-c2cc(Cl)cc(Cl)c2)nc2ccccc21 (stereo not given)	.	.	15	.	.	.	.
N/C(=N\OC(=O)c1ccccc1Cl)c1ccncc1	15	19	21	-3	-67	-3	.
